Growth data for 33 compounds are collected here from PubChem BioAssay (NCI).

Structures are written as SMILES. About 83,000 compounds went through this panel and 20% of them were active in at least one assay; those are over-represented in the sample as a whole.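 Values shown are percent growth following 48 h exposure of cells in 96-well plates to a single concentration of compound; below 10 was considered active.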 Values without a mark were called inactive. The source made the active and inactive calls.

In the assay the test system is MALME-3M melanoma. Nature of the assay: NCI-60 one-dose screen, 48 h (100 = growth as untreated, 0 = no growth, -100 = all killed). The conditions noted are these: 10 µM unless noted.
In the case of `Fc1ccc(COc2ccc(Nc3ncnc4sc5c(c34)CCCC5)cc2)cc1`, the growth was 109%.
The figure for `COc1cc(C2Cc3ncccc3-c3[nH]c(=O)c4cccnc4c32)cc(OC)c1OC` (stereo not drawn) is 77.6%; for `O=C(c1ccc(Cl)cc1Cl)N1c2ccccc2Sc2ccccc21` it is 63.8%; for `O=C(N/N=C/c1ccc([N+](=O)[O-])cc1)c1ccc2nc(-c3ccc(Cl)cc3)[nH]c2c1` it is 7.79% (active).
On to `O=C(NCc1ccccc1O)c1cccc2ccccc12`, for which the growth was 48.7%.
For the compound `CC1=C(C(=O)n2c3ccccc3c3ccccc32)C(c2cccc([N+](=O)[O-])c2)C(C(=O)n2c3ccccc3c3ccccc32)=C(C)N1`, the growth is 88.9%.
The figure for `COc1ccc(/C=C/C(=O)c2ccc(NC(=O)CSc3nnc(-c4cc(-c5ccccc5)nc5ccccc45)n3-c3ccccc3)cc2)cc1` is 98%.
The figure for `Cn1cc(-c2nc(-c3c[nH]c4ccncc34)cs2)c2cc(Br)ccc21` is -79.2% (active); for `C#Cc1cccc(Oc2ccc(NC(=O)CCl)cc2)c1` it is 21.3% [8.25 µM].
In the case of `CC1(C)CC[C@]2(C(=O)N3CCOCC3)CC[C@]3(C)C(=CC[C@@H]4[C@@]5(C)C/C(=C/c6ccncc6)C(=O)C(C)(C)[C@@H]5CC[C@]43C)[C@@H]2C1` it was -19.7% (active); in that of `CC(C)c1ccc(NC(=O)Nc2ccc(NC(=O)c3ccccc3N)cc2)cc1`, 72.9%; in that of `Cc1cc(C(=O)Nc2cc(Nc3ncccc3-c3ncnc4nc[nH]c34)ccc2F)cc(C(F)(F)F)c1`, 108%.
Consider `COc1cc2c3c(n(CCCCNCCCn4c5c(c6cc(OC)c(OC)cc6c4=O)C(=O)c4cc6c(cc4-5)OCO6)c(=O)c2cc1OC)-c1cc2c(cc1C3=O)OCO2`, for which the growth was 81.8%.
With `CNC(=O)c1c(NC(=O)c2ccc(C(C)(C)C)cc2)sc2c(CN(C)C)c(O)ccc12`, the growth was -88.9% (active).
In the case of `CCCCn1sc(=O)n(Cc2ccc(CNC(=O)OCc3ccc4c(Cl)cc(Cl)c(O)c4n3)cc2)c1=O` it was 73%.
For the compound `O=C1Nc2ccc(F)cc2/C1=N/c1nnc(Sc2ccccc2)s1`, the growth was 110%.
Take `N#Cc1c(N2CCOCC2)nc(=S)[nH]c1-c1ccccc1`: the growth was -3.74% (active).
For `O=C(CSc1nnc2sc(Nc3cccc(Cl)c3)nn12)c1ccc(F)cc1`, the growth is 116%.
The figure for `C=C(CO)[C@@H]1CC[C@]2(COC3CCCCO3)CC[C@]3(C)[C@H](CC[C@@H]4[C@@]5(C)C=C(C=O)C(=O)C(C)(C)[C@@H]5CC[C@]43C)[C@@H]12` (stereo partly drawn) is -78.4% (active); for `COc1ccc(-c2cc(C(=O)N3N=C(c4ccc(N)cc4)CC3c3ccccc3)c3ccccc3n2)cc1` (stereo not drawn) it is 54.6%; for `COc1ccc(-c2cc(-c3cc(OC)c(OC)c(OC)c3)c(C#N)c(=O)n2CCCCCC(=O)NO)cc1` it is 97.8%.
`Cn1ccnc1C(=O)/C=C/c1ccc(C(=O)Nc2ccc(F)cc2)cc1`: the growth is 66.4%.
Take `C=C1C(=O)O[C@H]2[C@H]1CC/C(COC(=O)NCCCCCCCCNC(=O)OC/C1=C/CC[C@@]3(C)O[C@H]3[C@H]3OC(=O)C(=C)[C@@H]3CC1)=C\CC[C@@]1(C)O[C@@H]21`: the growth is -64.4% (active).
On to `C/C(C=O)=C\c1ccc2c(c1)OCO2`, for which the growth was 127%.
Consider `COc1cccc(/C=C/C(=O)c2cc3c(N)c(C(=O)Nc4cccc(Cl)c4C)sc3nc2C)c1`, for which the growth is 14.7%.
Consider `COC(=O)/C=C1/SC(=Nc2cccc(Cl)c2)N(CCc2c[nH]c3ccc(O)cc23)C1=O`, for which the growth is 42.6%.
The figure for `CCC/C(=N\NC(N)=O)C(OC)OC` is 99.5%.
In the case of `COc1ccc2cc(Cn3cc[n+](Cc4ccc5ccccc5c4)c3)ccc2c1` it was 24.3%; in that of `Cn1c(=O)c2c(c3ccccc31)OC(N)=C(C#N)C21C(=O)c2ccccc2C1=O`, 86.5%.
In the case of `CN1CCN(c2ccc3c(c2)nc(NNC(=O)c2cnccn2)c2cccn23)CC1` it was 36.9%.
Turning to `Cc1cc(C)c(-c2c(O)c(Br)c(-c3c(C)cc(C)c(Br)c3C)c(O)c2Br)c(C)c1Br`, the growth is -6.91% (active).
In the case of `CCN(CC)S(=O)(=O)c1ccc(S(=O)(=O)N2CCC[C@@H](C(=O)N3CCN(C(=O)OC(C)(C)C)CC3)C2)cc1`, the growth is 93.7%.
In the case of `O=C1/C=C/[C@@H](O)[C@@H]2C[C@@H](O)C[C@H]2/C=C/CCC[C@H](CCOCc2ccccc2)O1` it was -24.6% (active).
